Assay outcomes from PubChem.
A selection: hits, their analogues and other compounds. The true share with any hit is near 3.4%.
PP5 inh: inhibitors of human protein phosphatase 5 (PP5); actives 0.18% (n = 320,000); AID 1987; inhibition, % at 6.7 µM; purified PP5c, OMFP substrate fluorescence; P53041;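 active = inhibition above the campaign's mean inhibition across all tested compounds plus 3 SD, cut at about 9.5% in these data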;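 also: 0% = DMSO only and 100% = 100 µM cantharidin control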
pPAFAH FP inh: inhibitors of human plasma PAF acetylhydrolase (pPAFAH) | actives 1.5% (n = 330,000) | recombinant pPAFAH, FP-rhodamine probe fluorescence polarization | Q13093 | AID 463082 | inhibition, % at 3.39 µM;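 active = inhibition above the mean inhibition across the screen plus 3 SD, cut at about 25% in these data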;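 also: inhibitors block binding of the rhodamine activity-based probe so polarization drops; 0% = enzyme with DMSO and 100% = wells lacking pPAFAH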
PP1 inh: blocks human PP1-alpha phosphatase, a PP5 counter-screen | P62136 | purified PP1alpha, OMFP fluorescence | inhibition, % at 6.7 µM | actives 0.9% (n = 320,000) | AID 2235;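 active = inhibition above the mean inhibition of all tested compounds plus 3 SD, computed separately for each screening campaign, cut at about 15% in these data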
PAFAH1B3 inh: inhibitors of human PAFAH1B3. Q15102. recombinant PAFAH1B3, FP-rhodamine probe, fluorescence polarization. inhibition, % at 3.39 µM. actives 0.28% (n = 340,000). AID 492972;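 active = inhibition above the screen-wide average of all tested compounds plus 3 SD, cut at about 25% in these data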;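 also: 0% = enzyme with DMSO only and 100% = wells lacking PAFAH1B3 protein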
Target sequence (Q15102 whole entry, looked up): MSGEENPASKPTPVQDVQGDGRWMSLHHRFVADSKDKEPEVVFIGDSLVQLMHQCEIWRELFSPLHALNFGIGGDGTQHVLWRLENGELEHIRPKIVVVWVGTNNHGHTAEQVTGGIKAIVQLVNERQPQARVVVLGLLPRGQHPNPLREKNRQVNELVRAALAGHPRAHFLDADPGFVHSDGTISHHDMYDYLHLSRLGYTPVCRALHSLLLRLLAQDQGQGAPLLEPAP
PAFAH1B2 FP inh: blocks human PAF acetylhydrolase 1b catalytic subunit 2; recombinant PAFAH1B2, FP-rhodamine activity probe, fluorescence polarization; inhibition, % at 3.39 µM; actives 1.2% (n = 340,000);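 active = inhibition above the mean of all tested compounds plus 3 SD, cut at about 24% in these data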;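 also: 0% = enzyme with DMSO and 100% = wells lacking PAFAH1B2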
Target sequence (P68402 whole entry, looked up): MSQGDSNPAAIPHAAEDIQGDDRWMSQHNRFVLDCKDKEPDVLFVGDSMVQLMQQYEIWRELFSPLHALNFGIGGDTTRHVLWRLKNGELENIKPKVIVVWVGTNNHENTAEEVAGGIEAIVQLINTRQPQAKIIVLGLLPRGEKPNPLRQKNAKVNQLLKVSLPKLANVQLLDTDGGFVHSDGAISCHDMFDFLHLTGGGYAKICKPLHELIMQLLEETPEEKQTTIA
PAFAH2 inh: PAFAH2 (human) inhibition; Q99487; recombinant PAFAH2, FP-rhodamine activity probe, fluorescence polarization; inhibition, % at 3.39 µM; actives 0.99% (n = 340,000); AID 492956;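 active = inhibition above the mean over all tested compounds plus 3 SD, cut at about 30% in these data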;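 also: inhibitors block probe labeling of enzyme so polarization drops; 0% = enzyme with DMSO and 100% = wells lacking PAFAH2 protein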
Numbers without * were called inactive; x = no result given.

SMILES | PP5 inh | pPAFAH FP inh | PP1 inh | PAFAH1B3 inh | PAFAH1B2 FP inh | PAFAH2 inh
Cc1ccc(-n2c(Cc3cccn3C)nnc2SCC(=O)NCc2ccco2)cc1 | 3 | 29* | -2 | 3 | 1 | 3
CC(C)c1ccc(N(C)C(=O)Cc2c(C(=O)O)n(C)c3ccccc23)cc1 | 2 | 5 | -1 | 13 | 6 | -6
CCCCc1cc(=O)oc2c(C)c(OCC(=O)N3C[C@H]4C[C@@H](C3)c3cccc(=O)n3C4)ccc12 | 5 | 4 | 17* | 1 | 7 | 4
O=C(O)CCCNS(=O)(=O)c1ccccc1 | 1 | 4 | 1 | -2 | 4 | 3
O=C(Cn1ncc2c3ccccc3n(Cc3ccc(Cl)cc3)c2c1=O)NCCCN1CCCC1=O | 1 | 1 | 2 | -2 | 1 | -2
Cc1ccc(-c2c3c(nc4sc(C(N)=O)c(N)c24)CCC3)cc1 | 4 | 28* | 4 | 4 | -7 | 0
Cc1ccc(S(=O)(=O)N2[C@@H](c3ccc(C(C)(C)C)cc3)C(C(=O)O)=CC[C@H]2c2cccc(Cl)c2)cc1 | x | 18 | x | -3 | 78* | 6
COc1ccc(Cl)cc1S(=O)(=O)N1CCN=C1c1ccccc1 | -2 | 1 | -6 | -6 | -3 | 12
CCOCC(O)CSCc1ccc(Cl)cc1 (stereo not drawn) | -1 | 2 | 0 | -1 | 26* | 3
CN1C(=O)/C(=C/c2ccc(C(=O)Nc3ccc(O)cc3C(=O)O)cc2)SC1=S | -3 | 30* | -1 | 15 | 7 | 2
O=S(=O)(NC(=NCCc1ccc(Cl)cc1)c1ccccc1Cl)c1cccs1 | 1 | 3 | 0 | -1 | 47* | 15
Cc1cc(NC(=O)C2CC(=O)N(c3ccccc3C)C2)no1 (stereo not drawn) | 3 | 1 | -1 | 1 | -1 | -4
CCCCCNC(=O)C(C)Sc1ccc(Cl)cc1 (stereo not drawn) | 0 | -2 | -2 | 3 | 30* | 4
Cc1nc2c(nc1C)C(=O)c1ccccc1C2=O | x | x | x | 8 | 4 | 4
O=C(COC(=O)C12CC3CC(CC(Br)(C3)C1)C2)Nc1c(F)cccc1F | x | -5 | x | 14 | 35* | 11
NC(=O)c1sc2nc3c(c(-c4ccco4)c2c1N)CCCC3 | 2 | 18 | 2 | 3 | 6 | -3
O=C(O)c1cccc(CSc2nc(-c3ccc(Cl)cc3)cc(C(F)(F)F)n2)c1 | 6 | 10 | 17* | -3 | 0 | 4
COc1ccc2[nH]c(O)c(N=NC(=O)Cc3cccs3)c2c1 | 1 | 25* | 7 | 13 | 14 | 12
C=CCn1c(SCC(=O)c2ccc(O)c(O)c2)nnc1-c1ccc(OC)cc1 | 3 | 30* | 5 | 19 | 7 | 15
C/C(=N\OC(=O)c1ccc(F)cc1)c1ccc(F)c(F)c1 | 2 | 3 | -2 | -5 | 22 | 37*
CCCCCCCC/C=C\CCCCCCCC(=O)O | 0 | 4 | 3 | 6 | 16 | 15
CCc1ccc(NC(=O)CSc2nc(CSc3ccc(C)cc3)cc(=O)[nH]2)cc1 | 2 | 27* | 10 | 2 | 54* | 2
COc1cccc(/C=N/NC(=O)c2cc(-c3cccn3C)n[nH]2)c1O | 3 | 18 | 16* | 7 | 0 | -3
COc1ccc([N+](=O)[O-])cc1N1C(=O)c2cccnc2C1=O | 3 | 4 | 0 | 0 | -3 | -2
Cc1cc(C)c(C(=O)COC(=O)c2ccc(NC(=O)CC#N)cc2)cc1C | 1 | 25* | 8 | -9 | -13 | -23
SMILES | PP5 inh | pPAFAH FP inh | PP1 inh | PAFAH1B3 inh | PAFAH1B2 FP inh | PAFAH2 inh
Oc1ccccc1N=Nc1nc(-c2ccccc2)c(-c2ccccc2)[nH]1 | 7 | 11 | 17* | 7 | 5 | -5
CCCOC(=O)c1ccc(NC(=O)c2ccccc2OC)cc1 | 2 | 1 | -4 | 3 | 0 | 3
CCOc1ccccc1NC(=O)NCc1cccnc1 | -2 | -3 | 0 | 3 | 5 | 1
CCN1CC(CN(C)Cc2nc(-c3ccc(C(F)(F)F)cc3)oc2C)CC1=O (stereo not drawn) | 2 | 30* | -1 | 6 | 3 | 4
Cc1ccc(CNC(=O)CSc2nc(C)cs2)cc1 | 0 | 8 | -6 | 3 | 7 | 8
O=C(NCc1ccccc1Br)c1ccco1 | 3 | -2 | -5 | -2 | 2 | -1
Cc1ccc(SCc2cn3c(C)csc3n2)cc1 | 4 | 2 | 0 | 0 | 53* | -2
ONC(=Nc1ccc(Cl)cc1)c1ccccc1 | 3 | -1 | -17 | 2 | 36* | 2
CCN(CC(=O)Nc1c(F)cccc1F)C(=O)c1ccc(=O)[nH]c1 | x | x | x | 0 | -4 | -1
O=C(/C=C/c1ccccc1)OCCCCN=C1NS(=O)(=O)c2ccccc21 | 2 | 0 | -3 | 11 | 5 | -1
Cc1nc2cc(NCc3ccc(Cl)cc3)ccc2n1C | 2 | 1 | -1 | -2 | 28* | -2
Cc1ccc(S(=O)(=O)N2CCC(C(=O)OC(C)C(=O)N3CCOCC3)CC2)cc1 (stereo not drawn) | -1 | 5 | -3 | 9 | 11 | 0
Cc1cccc(NC(=O)COC(=O)Cc2cccs2)c1C | 0 | 25* | -8 | 12 | 1 | 8
CNc1nc(N)c(C(=O)C(C)(C)C)s1 | 1 | 3 | 1 | -4 | -7 | 0
C#CCOCCOCCOCCNc1nc(N2CCN(C(=O)CCCCCCCCCCNC(=O)[C@@H](CCC(=O)O)n3cc(CCCCCN)nn3)CC2)nc(N2CCN(C(=O)CCCCCCCCCCNC(=O)[C@@H](CCC(=O)O)n3cc(CCCCCN)nn3)CC2)n1 | 1 | 7 | 5 | 8 | -1 | 2
O=C1Nc2ccccc2SC(c2ccccc2)C1O (stereo not drawn) | 3 | 34* | 4 | 1 | 6 | 12
COc1ccc(C(CNC(=O)CNC(=O)c2ccccc2Cl)N2CCCC2)cc1 (stereo not drawn) | -2 | 4 | -3 | 6 | 5 | 3
O=C1CCC/C=C\C[C@@H](CC(=O)N(CCO)Cc2ccccc2)C(=O)N2CCC[C@H]2CO1 | x | 4 | x | 13 | 2 | 10
COC(=O)c1ccc(C(=O)OC)c(NC(=O)CSCc2ccccc2Br)c1 | -2 | -1 | 0 | 4 | 1 | -3
O=C1OCC/C1=C\c1ccccc1 | 2 | -6 | 1 | 2 | 1 | 8
O=C(COc1ccc(S(=O)(=O)NC2CCCCC2)cc1)N1CCN(c2cccc(Cl)c2)CC1 | 8 | 28* | -9 | 5 | 0 | -6
CCOC(=O)C(CC(=O)O)=C(c1ccccc1)c1ccccc1 | -1 | 2 | 0 | 8 | 32* | 5
NC(=S)Cc1nc(-c2ccc(Cl)cc2)cs1 | -3 | 25* | -5 | 4 | 6 | -1
c1ccc(-c2csc3ncnc(NCC4COc5ccccc5O4)c23)cc1 (stereo not drawn) | 2 | 34* | 3 | 6 | 5 | -2
